A selection: hits, their analogues and other compounds. The true share with any hit is near 3.6%.
KAT2A inh = GCN5L2 (KAT2A) acetyltransferase inhibition; Q92830; GCN5L2 HAT assay, ThioGlo1 CoA-SH fluorescence; Potency, µM (top dose mostly 58.9 µM), for the others: top-dose activity change, negative = inhibition, hits mostly inhibitors; 390,000 compounds, 0.21% hits; also: potency is read from the fitted curve at half-maximal effect; % is scaled to controls: 0 for no effect and ±100 for the full control effect
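Free CoA generated was detected with ThioGlo1 (50uM) fluorescence at Ex340nm/Em540nm, read immediately and after 20 min at room temperature. Enzyme, 20 nM in HEPES pH 7.5 buffer, saw compounds 15 min before adding 75uM H3(1-25) peptide and 70uM acetyl-CoA.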
VDR inh = blocks the human vitamin D receptor | Potency, µM, for the others: max response, negative = inhibition, usual class: inhibitors | 400,000 compounds, 0.93% hits | P11473 | AID 504847 | VDR-SRC2-3 peptide fluorescence polarization, 2 h; also: potency is read from the fitted curve at half-maximal effect; % is scaled to controls: 0 for no effect and ±100 for the full control effect
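Compounds are added to VDR with labelled SRC2-3 coactivator peptide and held 2 h at room temperature. Inhibition of the VDR–peptide interaction is then read as a change in fluorescence polarization.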
Rango release inh = inhibitors of RanGTP-induced Rango-importin beta complex dissociation; Potency, µM (titrated, usually from 46.1 µM), for inactives: at the highest dose activity change, negative = inhibition; 340,000 compounds, 0.071% hits; Biochemical FRET Rango-importin beta, RanGTP-induced dissociation; O95149+P62826; calls by dose curve; also: potency is read from the fitted curve at half-maximal effect; % of control where 0% means no effect; nearly all actives have a fitted effect of over 45% in size
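Compounds preincubate 5 min with complex of recombinant Rango and importin beta in PBS with 1 mM DTT. Ran (0.6 uM) loaded with 2 mM GTP plus 0.2 uM RCC1 starts dissociation; FRET is recorded 45 min later.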
PLK1 PBD inh = inhibitors of human PLK1 polo-box domain binding | P53350 | Plk1 PBD binding of FITC phosphopeptide, fluorescence polarization | Potency, µM, without a hit: max response, negative = inhibition, hits mostly inhibitors | 360,000 compounds, 2.8% hits | AID 720504; also: potency is read from the fitted curve at half-maximal effect; series mostly up to about 57 µM; % is scaled to controls: 0 for no effect and ±100 for the full control effect; nearly all actives have a fitted effect of over 65% in size
Rango-impB inh = prevents formation of the Rango-importin beta complex; Q14974; Rango CFP/YFP FRET sensor + importin beta, 45 min; Potency, µM (series often up to 92.2 µM), for the others: at the highest dose inhibition of complex formation; 340,000 compounds, 0.031% hits; AID 540263; calls by dose curve;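 also: potency is read from the fitted curve at half-maximal effect; 0% = DMSO wells and 100% = buffer wells lacking importin beta; nearly all actives have a fitted effect of over 15% in size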
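FRET biosensor Rango (snurportin 1 IBB between N-terminal EYFP and C-terminal Cerulean), 50 nM in PBS/1 mM DTT/0.02% Tween-20/0.1% BSA, preincubated 5 min RT with compound; 0.125 microM importin beta added, 45 min RT, CFP/YFP FRET ratio read.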
PI5P4Ka inh = inhibitors of human PI5P4K alpha; P48426; PI5P4Kalpha enzyme, ADP-Glo luminescence, 60 min; stronger effect = lower value; max response, %; 330,000 compounds, 1.2% hits; AID 652105; active = max response of -50% or lower; inconclusive = between -30% and -50%; inactive = -30% or higher; also: value at the top dose of about 77 µM; % is scaled to controls: 0 for no effect and ±100 for the full control effect
Target sequence (P48426 whole entry, looked up): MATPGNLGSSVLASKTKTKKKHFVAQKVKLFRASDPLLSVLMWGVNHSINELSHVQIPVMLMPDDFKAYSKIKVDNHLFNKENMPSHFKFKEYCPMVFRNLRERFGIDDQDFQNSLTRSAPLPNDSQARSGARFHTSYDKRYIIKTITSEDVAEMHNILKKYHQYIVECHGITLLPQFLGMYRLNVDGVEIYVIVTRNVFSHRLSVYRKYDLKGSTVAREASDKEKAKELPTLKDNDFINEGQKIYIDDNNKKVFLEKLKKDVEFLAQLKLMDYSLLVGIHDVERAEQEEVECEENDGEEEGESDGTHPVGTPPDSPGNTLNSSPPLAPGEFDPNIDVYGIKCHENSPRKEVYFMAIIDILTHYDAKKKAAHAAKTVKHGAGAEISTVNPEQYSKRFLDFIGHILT
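Quantitative HTS of the MLSMR library against PI5P4Kalpha with substrate. ATP added last at 5 microM final; room temperature, 60 minutes. Remaining ATP depleted, ADP converted and read as luminescence.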
Numbers without * were called inactive; ? = inconclusive; . = no result shown. Unless noted, calls follow the shape of the dose curve; as a rule, active = well fitted curve in the direction sought with a large enough effect; inconclusive = small, poorly fitted or top-dose-only effect, or another doubt; inactive = no such curve, though single readings can be large; an effect the other way counts as inactive or inconclusive.

SMILES	KAT2A inh	VDR inh	Rango release inh	PLK1 PBD inh	Rango-impB inh	PI5P4Ka inh
Cc1ccccc1N=C1NC(=O)/C(=C/c2cccnc2)S1	-5%	-23%	6%	-16%	-1%	?
Cc1cccc(OCCn2c(SCC(N)=O)nc3ccccc32)c1	-9%	-7%	.	.	.	.
COc1ccccc1NC(=O)C1=C(C)Nc2ncnn2C1c1cccn1C (stereo not drawn)	10%	-1%	.	.	.	.
COc1ccc(S(=O)(=O)N(CC(=O)NC(C)c2ccccc2)c2ccc(C)cc2)cc1OC (stereo not drawn)	3%	-12%	.	.	.	.
O=C(O)CSCC(=O)N1CCN(S(=O)(=O)c2ccccc2)CC1	-14%	8%	4%	-10%	-1%	-6
COC(=O)c1ccccc1NC(=S)NC(=O)c1ccccc1	-7%	-18%	2%	27µM*	1%	-11
COc1ccc(CN2C(=O)/C(=C/c3ccncc3)SC2=S)cc1	-7%	50µM*	14%	?	2%	1
CCc1ccccc1NC(=O)Cn1c(=O)n(CCc2ccccc2)c(=O)c2sc3ccccc3c21	-1%	-14%	.	.	.	.
CCN(CC)c1ccc(NC(=S)NC(=O)c2ccco2)cc1	-1%	79µM*	2%	21µM*	-2%	6
O=C(CSc1nnc(COc2ccccc2)o1)NCCc1ccccc1	-7%	?	-7%	2.7µM*	0%	?
Cn1c(=NC(=O)c2ccccc2[N+](=O)[O-])sc2cc(S(C)(=O)=O)ccc21	4%	13%	0%	3%	-3%	52
CS(=O)(=O)CC[C@@H](C(=O)NCCc1ccccc1)N1Cc2ccccc2C1=O	-8%	-7%	.	.	.	.
COc1ccc(C(=O)Oc2ccc(Br)cc2C(=S)N2CCOCC2)cc1	-1%	25%	-14%	-21%	1%	2
O=S(=O)(c1ccc2c(Cl)cccc2c1)N1CCN(c2nc(-c3cccs3)nc3ccccc23)CC1	.	-10%	.	.	.	.
Nc1c(C(=O)O)ccc2c1C(=O)c1ccccc1C2=O	-13%	-10%	10%	-4%	0%	-69*
COc1ccc2ncc3c(-c4ccc(C)c(C)c4)nn(CC(=O)Nc4ccccc4)c3c2c1	-3%	1%	.	.	.	.
Cc1ccc(N(CCC#N)C(=O)CSc2ccc3c(c2)OCCO3)cc1	30%	-15%	-10%	?	1%	4
O=C(Cn1cc(COc2ccccc2C(F)(F)F)nn1)c1ccc(O)cc1	.	?	-7%	21µM*	0%	-26
C/C(=C\C(=O)c1ccccc1)Nc1ccc(Cl)c(Br)c1	.	0%	-11%	27µM*	2%	10
O=C1/C(=C\c2ccccc2)CN(C(=O)CCN2CCCCC2)C/C1=C/c1ccccc1	.	32µM*	19%	?	5%	1
COc1cc(OC)c(NS(=O)(=O)c2c(C(=O)N3CCCCCC3)c(C)n(C)c2C)cc1Cl	-14%	-7%	.	.	.	.
Cc1ccccc1/C=N/N1C(=O)CSC1=S	4%	-10%	-2%	?	0%	-4
COc1ccc2[nH]c3c(=O)n(CCCC(=O)NC4CCCCC4C)c(=S)[nH]c3c2c1 (stereo not drawn)	2%	-3%	-9%	30µM*	-4%	-17
Cc1ccc(-c2cc[n+](Cc3ccccc3)cc2)cc1	-5%	?	-4%	19µM*	3%	-14
O=C(CSc1nccn1-c1ncc(C(F)(F)F)cc1Cl)c1ccc(Cl)cc1	22%	45µM*	-3%	?	-1%	-2
SMILES	KAT2A inh	VDR inh	Rango release inh	PLK1 PBD inh	Rango-impB inh	PI5P4Ka inh
N#Cc1c(NC(=O)C2CC(c3ccccc3O)=NO2)sc2c1CCC2 (stereo not drawn)	-6%	7%	-9%	19µM*	?	9
COc1ccc(NC(=O)CSc2nnc(C3CC3)n2C)cc1	-5%	28µM*	0%	24µM*	?	-28
Cc1sc(NC(=O)C2CCCCC2C(=O)O)c(C(N)=O)c1-c1ccccc1 (stereo not drawn)	-8%	-20%	0%	?	3%	-18
Cc1ccc(NC(=O)Cn2c(SCc3ccc(F)cc3)nc3cccnc32)cc1F	-14%	-2%	.	.	.	.
CC(=O)NCCNc1nc(NC(C)C)nc2cc(-c3ccccc3)sc12	.	.	.	-5%	.	-18
O=c1oc2c3c4c(cc2s1)CCCN4CCC3	-11%	79µM*	0%	27µM*	5%	.
N#CC(C#N)=C1C=CC=CN1/C(=C\c1ccccc1Cl)C(=O)c1ccccc1	-11%	?	?	1.7µM*	?	-21
COc1ccc(/C=N/NC(=O)Cn2nc(C)c([N+](=O)[O-])c2C)cc1	-2%	?	35%	30µM*	3%	-10
CCc1ccc2[nH]c(=O)c(CN(Cc3ccco3)Cc3nnnn3Cc3ccco3)cc2c1	.	-24%	.	.	.	.
CCc1ccc(NC(=O)c2ccc(F)c(S(=O)(=O)NCCc3ccc(OC)c(OC)c3)c2)cc1	-3%	7%	.	.	.	.
O=C(C=C1SCCS1)/C=C/c1ccco1	?	-15%	-30%	?	?	-57*
N#Cc1c(SCC(=O)Nc2ccccc2C(F)(F)F)sc2c(O)cc(=O)[nH]c12	-27%	22%	-14%	-17%	4%	?
O=C(NCSc1ccccc1)c1ccccc1	-1%	-7%	-4%	24µM*	3%	5
CC(C)Nc1nc(NC(C)C)nc(OCCOC(=O)c2ccccc2)n1	-1%	-18%	-9%	-7%	2%	2
O=C(c1cc2cc(Br)ccc2o1)N1CCCC1	4%	?	-10%	27µM*	4%	-24
N#C/C(=C\c1ccccc1)C(=O)N(c1ccccn1)C1CCCCC1	0%	25µM*	-6%	-13%	8%	4
Cc1cc(C)c(-c2csc(Cc3nc(-c4cc5ccccc5oc4=O)cs3)n2)cc1C	-11%	?	1%	27µM*	2%	-6
COc1ccc(OC)c(-c2c3c([nH]c(=S)c2C#N)CCCC3)c1	-9%	3%	-4%	27µM*	-1%	-58*
c1ccc(CNc2ncnc3nc(N4CCOCC4)[nH]c23)cc1	.	-13%	.	.	.	.
CCOC(=O)C1CCN(C(=O)c2nn(-c3ccc(C)cc3)c(=O)n(C)c2=O)CC1	-8%	9%	.	.	.	.
O=C(/C=C/c1ccco1)NC(=S)Nc1ccc(C(=O)O)cc1	-4%	-10%	4%	?	-3%	-79*
COc1cccc(CNC(=O)Cn2cc3c(n2)-c2c(oc(C(=O)N4CCOCC4)c2C)CC3)c1	-2%	5%	.	.	.	.
